Measured values taken from PubChem BioAssay (NCI).
About 79,000 compounds went through this panel and 15% of them were active in at least one assay; those are over-represented in the sample as a whole. Active and inactive are the calls of the source. Cut-off read from the data, not from the text of the source: active = growth inhibition above about 70%; inactive = the rest.

Legend:
[1] = NCI Yeast Anticancer Drug Screen. Data for the wt1 strain (AID 149);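 note: 0% = growth of vehicle-treated wt1 cultures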; details: S. cerevisiae wt1 strain (SPY 50644) growth inhibition, hits give high values
Method in brief: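 Readout: yeast growth inhibition, normalised to vehicle controls, in the wt1 strain exposed to test compounds.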

[2] = NCI Yeast Anticancer Drug Screen. Data for the rad50EPP+ strain (AID 151);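 note: 0% = growth of vehicle-treated control cultures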; details: S. cerevisiae rad50 mutant strain, hits give high values
Method in brief: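 Growth inhibition read against vehicle controls in rad50EPP+ yeast, a strain altered in DNA damage repair, after compound exposure.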

[3] = NCI Yeast Anticancer Drug Screen. Data for the rad50 strain (AID 155);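 note: 0% = growth of vehicle-only cultures of the same strain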; details: S. cerevisiae rad50 strain growth inhibition, hits give high values
Method in brief: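 Compounds were tested on a yeast strain with an engineered DNA damage repair alteration; the reported value is growth inhibition normalised to vehicle treatment.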

[4] = NCI Yeast Anticancer Drug Screen. Data for the mec2-1 strain (AID 157); details: S. cerevisiae mec2-1 strain, hits give high values
Method in brief: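 Yeast mec2-1 mutant treated with compound. Readout: growth inhibition vs vehicle controls.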

[5] = NCI Yeast Anticancer Drug Screen. Data for the rad14 strain (AID 159);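 note: 0% = growth of vehicle-treated control cultures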; details: S. cerevisiae rad14 strain growth inhibition, hits give high values
Method in brief: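 Compound-treated yeast with a defined DNA-repair lesion; growth inhibition normalised to vehicle-treated cultures.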

[6] = NCI Yeast Anticancer Drug Screen. Data for the sgs1 mgt1 strain (AID 161);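 note: 0% = growth of cultures given vehicle only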; details: S. cerevisiae sgs1 mgt1 strain, hits give high values
Method in brief: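 Inhibition of yeast growth, normalised to vehicle-treated controls, is reported for a strain bearing genetic alterations in DNA damage repair.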

[7] = NCI Yeast Anticancer Drug Screen. Data for the CLN2oe strain (AID 163);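 note: 0% = growth of vehicle-only control cultures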; details: S. cerevisiae CLN2oe strain, hits give high values
Method in brief: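 Read-out: yeast growth inhibition, expressed relative to vehicle-only controls. The strain bears an engineered cell-cycle alteration.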

[8] = NCI Yeast Anticancer Drug Screen. Data for the cln2 rad14 strain (AID 165);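 note: 0% = growth equal to vehicle treated cultures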; details: S. cerevisiae cln2 rad14 strain, hits give high values
Method in brief: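 cln2 rad14 yeast strain; compound exposure; growth inhibition read vs vehicle controls.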

[9] = NCI Yeast Anticancer Drug Screen. Data for the bub3 strain (AID 167); details: S. cerevisiae bub3 mutant strain, hits give high values
Method in brief: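 Growth of a checkpoint-deficient yeast mutant is measured after compound exposure. Values represent inhibition relative to vehicle.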

[10] = NCI Yeast Anticancer Drug Screen. Data for the wt2 strain (AID 169);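 note: 0% = growth of vehicle-treated yeast cultures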; details: S. cerevisiae wt2 strain growth inhibition, hits give high values
Method in brief: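 Read-out: growth inhibition versus vehicle-treated control cultures after compound exposure of the yeast strain.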

[11] = NCI Yeast Anticancer Drug Screen. Data for the mlh1 strain (AID 171);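 note: 0% = growth of vehicle-treated control cultures of the same strain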; details: S. cerevisiae mlh1 strain growth inhibition, hits give high values
Method in brief: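 Read-out: growth inhibition versus vehicle controls. Strain: engineered yeast with a defined DNA repair or cell cycle defect, compound-treated.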

[12] = NCI Yeast Anticancer Drug Screen. Data for the sgs1 strain (AID 173);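 note: 0% = growth of vehicle-only control cultures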; details: S. cerevisiae sgs1 mutant, hits give high values
Method in brief: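 Read-out: yeast growth inhibition relative to vehicle controls, following compound exposure of a strain with a defined DNA repair/cell cycle alteration.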

[13] = NCI Yeast Anticancer Drug Screen. Data for the mlh1 rad18 strain (AID 175); details: S. cerevisiae mlh1 rad18 strain growth inhibition, hits give high values
Method in brief: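 Yeast w/ defined DNA-repair lesions; compound exposure; growth vs vehicle controls → % inhibition.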

[14] = NCI Yeast Anticancer Drug Screen. Data for the rad18 strain (AID 177); details: S. cerevisiae rad18 mutant growth inhibition, hits give high values
Method in brief: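 Readout: growth inhibition vs vehicle controls. Cells: genetically altered yeast strain, DNA repair defect.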

[15] = NCI Yeast Anticancer Drug Screen. Data for the rad52 strain (AID 147);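 note: 0% = growth of vehicle-treated control cultures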; details: S. cerevisiae rad52 mutant growth inhibition, hits give high values
Method in brief: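 Read-out: growth inhibition versus vehicle-treated controls. Cells were a DNA repair-deficient yeast strain treated with compounds.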

[16] = NCI Yeast Anticancer Drug Screen. Data for the mgt1 strain (AID 153); details: S. cerevisiae mgt1 mutant growth inhibition, hits give high values
Method in brief: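 mgt1 yeast grown with test compound; read-out is growth inhibition versus vehicle-treated cultures.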

[17] = at 5.0 µM (retest, dose inferred, filed as 0.5)
[18] = at 50.0 µM (retest, dose inferred, filed as 5.0)

Measured: growth inhibition

Nc1nc(N)c(-c2ccc(Cl)c(Cl)c2)c(CP(Cl)(Cl)(Cl)Br)n1
active: [3]; at 33.0 µM 76% | [3]; [18] 80% | [4]; [18] 78% | [6]; [18] 82% | [9]; [18] 78% | [10]; at 33.0 µM 80% | [10]; at 100.0 µM 94% | [11]; at 100.0 µM 88% | [12]; at 33.0 µM 74% | [12]; at 100.0 µM 92% | [13]; [18] 88% | [14]; at 11.0 µM 75% | [14]; at 33.0 µM 79% | [14]; at 100.0 µM 74%
inactive: [1]; at 1.2 µM 9% | [1]; at 3.7 µM 16% | [1]; at 11.0 µM 45% | [1]; at 33.0 µM 55% | [1]; at 100.0 µM 48% | [2]; at 1.2 µM -2% | [2]; at 3.7 µM 4% | [2]; at 11.0 µM 20% | [2]; at 33.0 µM 33% | [2]; at 100.0 µM 48% | [3]; at 1.2 µM 9% | [3]; at 3.7 µM 46% | [3]; [17] 53% | [3]; at 11.0 µM 69% | [3]; at 50.0 µM 62% | [3]; at 100.0 µM 59% | [4]; at 1.2 µM 4% | [4]; at 3.7 µM 7% | [4]; [17] 39% | [4]; at 11.0 µM 13% | [4]; at 33.0 µM 38% | [4]; at 50.0 µM 42.4% | [4]; at 100.0 µM 27% | [5]; at 1.2 µM 6% | [5]; at 3.7 µM 8% | [5]; at 11.0 µM 27% | [5]; at 33.0 µM 37% | [5]; at 100.0 µM 54% | [6]; [17] 30% | [6]; at 50.0 µM 63.6% | [7]; at 1.2 µM -2% | [7]; at 3.7 µM -6% | [7]; at 11.0 µM -9% | [7]; at 33.0 µM -2% | [7]; at 100.0 µM 10% | [8]; [17] 0% | [8]; [18] 22% | [8]; at 50.0 µM 9.75% | [9]; at 1.2 µM 10% | [9]; at 3.7 µM 23% | [9]; [17] 45% | [9]; at 11.0 µM 42% | [9]; at 33.0 µM 56% | [9]; at 50.0 µM 51.4% | [9]; at 100.0 µM 55% | [10]; at 1.2 µM 7% | [10]; at 3.7 µM 18% | [10]; at 11.0 µM 56% | [11]; at 1.2 µM -8% | [11]; at 3.7 µM -2% | [11]; at 11.0 µM 7% | [11]; at 33.0 µM 48% | [12]; at 1.2 µM -1% | [12]; at 3.7 µM 6% | [12]; at 11.0 µM 49% | [13]; [17] 64% | [13]; at 50.0 µM 58.4% | [14]; at 1.2 µM 13% | [14]; at 3.7 µM 45%

O=[N+]([O-])c1ccc(-n2nc3ccc4c(no[n+]4[O-])c3[n+]2[O-])c([N+](=O)[O-])c1
inactive: [15]; at 1.2 µM 0% | [15]; at 3.7 µM 1% | [15]; at 11.0 µM 2% | [15]; at 33.0 µM 4% | [15]; at 100.0 µM 6% | [2]; at 1.2 µM 3% | [2]; at 3.7 µM 8% | [2]; at 11.0 µM 13% | [2]; at 33.0 µM 26% | [2]; at 100.0 µM 24% | [16]; at 1.2 µM -4% | [16]; at 3.7 µM -3% | [16]; at 11.0 µM 5% | [16]; at 33.0 µM -3% | [16]; at 100.0 µM -2% | [3]; at 1.2 µM -1% | [3]; at 3.7 µM 1% | [3]; [17] 20% | [3]; at 11.0 µM -5% | [3]; at 33.0 µM 6% | [3]; at 50.0 µM 30.4% | [3]; at 100.0 µM 4% | [4]; at 1.2 µM 3% | [4]; at 3.7 µM 0% | [4]; [17] 23% | [4]; at 11.0 µM 2% | [4]; at 33.0 µM 3% | [4]; at 50.0 µM 9.9% | [4]; at 100.0 µM 2% | [5]; at 1.2 µM -3% | [5]; at 3.7 µM -1% | [5]; at 11.0 µM 7% | [5]; at 33.0 µM 8% | [5]; at 100.0 µM 8% | [6]; [17] 16% | [7]; at 1.2 µM -1% | [7]; at 3.7 µM -5% | [7]; at 11.0 µM -6% | [7]; at 33.0 µM -2% | [7]; at 100.0 µM 2% | [8]; [17] 44% | [8]; at 50.0 µM 9.9% | [9]; at 1.2 µM -3% | [9]; at 3.7 µM 1% | [9]; [17] -14% | [9]; at 11.0 µM 10% | [9]; at 33.0 µM 8% | [9]; at 50.0 µM 66.7% | [9]; at 100.0 µM 9% | [10]; at 1.2 µM -8% | [10]; at 3.7 µM -3% | [10]; at 11.0 µM -2% | [10]; at 33.0 µM 2% | [10]; at 100.0 µM 3% | [11]; at 1.2 µM 0% | [11]; at 3.7 µM -4% | [11]; at 11.0 µM -3% | [11]; at 33.0 µM 1% | [11]; at 100.0 µM -5% | [12]; at 1.2 µM -1% | [12]; at 3.7 µM 1% | [12]; at 11.0 µM 3% | [12]; at 33.0 µM 4% | [12]; at 100.0 µM 6% | [13]; [17] 28% | [13]; at 50.0 µM -13.2% | [14]; at 1.2 µM -1% | [14]; at 3.7 µM 4% | [14]; at 11.0 µM 7% | [14]; at 33.0 µM 1% | [14]; at 100.0 µM 19%
active: [3]; [18] 98% | [4]; [18] 98% | [6]; [18] 97% | [6]; at 50.0 µM 70.5% | [8]; [18] 97% | [9]; [18] 96% | [13]; [18] 97%

Cc1c2ccccc2cc2ccccc12
active: [1]; at 33.0 µM 93% | [1]; at 100.0 µM 98% | [2]; at 3.7 µM 84% | [2]; at 11.0 µM 96% | [2]; at 33.0 µM 98% | [2]; at 100.0 µM 98% | [16]; at 11.0 µM 73% | [16]; at 33.0 µM 99% | [16]; at 100.0 µM 99% | [3]; at 11.0 µM 83% | [3]; at 33.0 µM 98% | [3]; [18] 98% | [3]; at 50.0 µM 98.3% | [3]; at 100.0 µM 98% | [4]; at 33.0 µM 99% | [4]; [18] 99% | [4]; at 50.0 µM 98.6% | [4]; at 100.0 µM 99% | [5]; at 33.0 µM 99% | [5]; at 100.0 µM 99% | [6]; [18] 99% | [6]; at 50.0 µM 98.4% | [8]; [18] 99% | [8]; at 50.0 µM 98% | [9]; at 33.0 µM 95% | [9]; [18] 99% | [9]; at 50.0 µM 98.2% | [9]; at 100.0 µM 99% | [10]; at 33.0 µM 98% | [10]; at 100.0 µM 99% | [11]; at 11.0 µM 86% | [11]; at 33.0 µM 99% | [11]; at 100.0 µM 99% | [12]; at 11.0 µM 97% | [12]; at 33.0 µM 99% | [12]; at 100.0 µM 99% | [13]; [18] 99% | [13]; at 50.0 µM 97.8% | [14]; at 11.0 µM 76% | [14]; at 33.0 µM 98% | [14]; at 100.0 µM 98%
inactive: [1]; at 1.2 µM -2% | [1]; at 3.7 µM 1% | [1]; at 11.0 µM 24% | [2]; at 1.2 µM 52% | [16]; at 1.2 µM -2% | [16]; at 3.7 µM 19% | [3]; at 1.2 µM 4% | [3]; at 3.7 µM 36% | [3]; [17] 16% | [4]; at 1.2 µM -2% | [4]; at 3.7 µM 14% | [4]; [17] 35% | [4]; at 11.0 µM 61% | [5]; at 1.2 µM 5% | [5]; at 3.7 µM 21% | [5]; at 11.0 µM 55% | [6]; [17] 34% | [8]; [17] 51% | [9]; at 1.2 µM -3% | [9]; at 3.7 µM 7% | [9]; [17] 58% | [9]; at 11.0 µM 49% | [10]; at 1.2 µM -4% | [10]; at 3.7 µM -1% | [10]; at 11.0 µM 63% | [11]; at 1.2 µM 8% | [11]; at 3.7 µM 27% | [12]; at 1.2 µM -14% | [12]; at 3.7 µM 20% | [13]; [17] 65% | [14]; at 1.2 µM 5% | [14]; at 3.7 µM 25%
